Measurements reported in PubChem BioAssay AID2501 (Southern Research Specialized Biocontainment Screening …, 2010).
Out of some 2,200 compounds screened, about 1,200 (55%) were called active. Cut-off not given; nearly all actives show IC50 up to about 92 µM. The set was probably picked from earlier hits. This is one part of the list.

test: counter assay for TAg ATPase ADP read-out – biochemical, ADP-Hunter, fluorescence, counter-screen (AID 2501); conditions: series mostly up to 100 µM;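 further: purified T antigen ATPase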

Row | Structure (SMILES) | IC50
1 | C[C@@H]1NC(=O)[C@H](CCC(N)=O)NC(=O)c2cc([N+](=O)[O-])cc(I)c2NCC[C@@H](C(N)=O)NC1=O | inactive
2 | CCn1ccc(C(=O)N2CCN(c3ncccn3)CC2)n1 | inactive
3 | COc1ccc(C2=CC3=C(Br)C(=O)C(C)(OC(=O)c4ccco4)C(=O)C3=CO2)cc1 (stereo not given) | inactive
4 | COc1ccc(NC(=O)N2CCCC(C(=O)Nc3cccc(C)c3C)C2)cc1 (stereo not given) | inactive
5 | Cc1cc(C(=O)NNC(=O)CN2C(=O)NC(C)(c3ccccc3)C2=O)c(C)o1 (stereo not given) | inactive
6 | Cc1oc2c(O)c(O)ccc2c(=O)c1-c1cnn(-c2ccccc2)c1 | 9.31 µM (active)
7 | CCN(CC(=O)NC(C)C)C(=O)Cc1ccc(C)c(C)c1 | inactive
8 | Oc1ccc(N2CCN(C(=S)NCCc3ccccc3)CC2)cc1 | 3.15 µM (active)
9 | Oc1ccc(N2CCN(C(c3ccccn3)c3nnnn3C3CCCC3)CC2)cc1 (stereo not given) | 3.68 µM (active)
10 | O=C(Cn1cnc2c(nnn2Cc2ccccc2)c1=O)Nc1ccc2c(c1)OCCO2 | inactive
11 | O=C(CN1CCN(c2ccc(O)cc2)CC1)Nc1cc(S(=O)(=O)N2CCOCC2)ccc1Cl | 6.43 µM (active)
12 | CCN(CC)c1ccc(/C=C2\C(=O)N(c3nnc(C)c(=O)[nH]3)N=C2C)cc1 | inactive
13 | CC(=O)Nc1cccc(NC(=O)COc2ccc3c(c2)OCO3)c1 | inactive
14 | Oc1ccc(-c2nc(-c3ccc(F)cc3)c(-c3ccncc3)[nH]2)cc1 | 8.21 µM (active)
15 | Cc1cccc(C(=O)Nc2ccc(C(=O)N/N=C/c3ccc4c(c3)OCO4)cc2)c1 | inactive
16 | O=C(/C=C/c1ccc(Br)o1)NCc1ccccc1 | inactive
17 | CCOc1cc(/C=C2\SC(=O)N=C2N)ccc1O | 4.18 µM (active)
18 | CC1(OC(=O)CCc2ccccc2)C(=O)C=C2C=C(c3ccc(C#N)cc3)N(Cc3ccco3)C=C2C1=O (stereo not given) | inactive
19 | COc1ccc(C(=O)Nc2ccc(O)c3ccccc23)cc1 | 13.1 µM (active)
20 | CCN(CC)S(=O)(=O)c1ccc(OC)c(NC(=S)Nc2cccc(C)c2)c1 | inactive
21 | COc1ccc(/C=N\NC(=O)c2ccc(=O)[nH]n2)cc1O | 3.12 µM (active)
22 | N/C(=N\N=C\c1ccc(O)c(O)c1)c1nonc1N | 14 µM (active)
23 | Cc1sc2nc(CSCC(=O)N(C)CC(=O)Nc3ccc(F)cc3)[nH]c(=O)c2c1C | inactive
24 | CC(C)N1CN(c2ccccc2)C(=S)N(c2ccccc2)C1 | inactive
25 | CN(C)c1ccc(C(=O)c2ccc(N(C)C)c(N)c2)cc1N | 4.76 µM (active)

Row | Structure (SMILES) | IC50
26 | Cc1nnc(SCc2ccccc2)n1CC1CCCO1 (stereo not given) | 70.8 µM (active)
27 | COc1cc(/C=N/NC(=O)c2ccoc2C)cc(OC)c1O | 18.5 µM (active)
28 | COc1ccc(NCN2C(=O)C3C4C=CC(C4)C3C2=O)cc1 (stereo not given) | 11.4 µM (active)
29 | CC(C)CC1=NN2C(=N)/C(=C\c3coc4ccccc4c3=O)C(=O)N=C2S1 | inactive
30 | Oc1c(C(c2ccco2)N2CCN(C(c3ccccc3)c3ccccc3)CC2)sc2ncnn12 (stereo not given) | inactive
31 | CCCOc1ccccc1/C=C1\SC(N2CCCCC2)=NC1=O | inactive
32 | COc1cc(/C=N/NC(=O)c2cnccn2)ccc1O | 3.09 µM (active)
33 | CCOCCCn1c(SCC(=O)Nc2cc(OC)ccc2OC)nc2ccccc2c1=O | inactive
34 | COC(=O)/C(=C/Nc1ccc(O)cc1)[N+](=O)[O-] | 3.8 µM (active)
35 | O=C1ON=C(c2ccccc2)/C1=C/c1ccc(OS(=O)(=O)c2ccccc2)cc1 | inactive
36 | Cc1cccc(C)c1NC(=S)Nc1ccccc1C(=O)NCc1ccco1 | inactive
37 | O=[N+]([O-])c1cccnc1SCc1ccccc1 | inactive
38 | CC1CCCN(Cc2nc(Cc3ccccc3Cl)no2)C1 (stereo not given) | inactive
39 | O=C(NCc1ccco1)C1CC(=O)N(c2ccc(O)cc2)C1 (stereo not given) | 6.48 µM (active)
40 | Cc1ccc(/C=c2\sc3nc(-c4ccco4)nn3c2=O)o1 | inactive
41 | CCOc1cc(/C=C2\N=C3CCCCCN3C2=O)ccc1O | 5.66 µM (active)
42 | O=C(Nc1ccc(O)cc1)C1CCCO1 (stereo not given) | 5.34 µM (active)
43 | Cc1occc1-c1nnc(SCC(=O)Nc2ccc(F)cc2)n1Cc1ccccc1 | inactive
44 | CCN1C(=O)CC(N2CCC(Nc3ccc(OC)cc3)CC2)C1=O (stereo not given) | 4.87 µM (active)
45 | Cc1ccc(C(=O)Oc2oc(-c3ccccc3)nc2C=Nc2ccc(N(C)C)cc2)cc1 | inactive
46 | CCOc1cc(NC2CS(=O)(=O)CC2O)c(OCC)cc1NC(=O)c1ccccc1 (stereo not given) | 4.18 µM (active)
47 | O=C(O)CC1(Cc2nc(-c3cccs3)no2)CCCC1 | inactive
48 | CC(=O)CSc1nc(C(F)(F)F)cc(=O)n1-c1ccccc1 | inactive
49 | N#C/C(C(=O)Nc1ccc(Cl)cc1)=C(/S)Nc1ccccc1 | 21.8 µM (active)
50 | Oc1ccc(/C=N/Nc2ncnc3c2ncn3Cc2ccccc2)cc1O | 10.1 µM (active)

Row | Structure (SMILES) | IC50
51 | COc1cc(/C(C)=N/NC(=O)CSc2nc3ccccc3[nH]2)ccc1O | 6.48 µM (active)
52 | CC(=O)N1CC[n+]2c(-c3ccc([N+](=O)[O-])cc3)csc21 | inactive
53 | Cc1ccccc1/C=C/C(=O)c1ccc([N+](=O)[O-])o1 | inactive
54 | N#C/C(=C\c1ccc(O)c(O)c1)C(=O)NCc1ccccc1 | 7.7 µM (active)
55 | Oc1ccc2[nH]ccc2c1 | 2.23 µM (active)
56 | COc1ccccc1CN1CC(C(=O)NCc2ncccc2C)CCC1=O (stereo not given) | inactive
57 | COc1ccc(O)c(C(=O)C2c3ccccc3C(=O)N2c2ccc(C)cc2)c1 (stereo not given) | inactive
58 | CC1(C)CC(=O)C(C=Nc2ccc(O)cc2)=C(O)C1 | 2.78 µM (active)
59 | CCn1c(SCc2ccc(C(=O)Nc3nccs3)cc2)nnc1-c1ccc(NC(C)=O)cc1 | inactive
60 | O=C(O)[C@H]1CCCC[C@H]1C(=O)Nc1ccc(Nc2ccccc2)cc1 | 3.86 µM (active)
61 | Cc1ccc(C2C(C#N)=C(N)Oc3c2oc(CO)cc3=O)o1 (stereo not given) | inactive
62 | Cc1ccc(C)c(-n2c3nc(=O)[nH]c(=O)c-3cc3cc([N+](=O)[O-])ccc32)c1 | inactive
63 | CCOc1cc(N2CCOCC2)c(OCC)cc1NS(=O)(=O)c1ccc(Cl)s1 | 6.56 µM (active)
64 | COc1ccc(/C=N/NC(=O)c2ccc(Br)cc2)cc1CN1CCOCC1 | 13 µM (active)
65 | Cc1c(NC(=O)CN2CCN(c3ccc(O)cc3)CC2)c(=O)n(-c2ccccc2)n1C | 8.18 µM (active)
66 | C/C=C/C=C/C(=O)Nc1cccc(C2=NOC3(C2)C[C@H](C(N)=O)N(C(=O)CC(c2ccccc2)c2ccccc2)C3)c1 (stereo not given in full) | inactive
67 | CCOC(=O)c1cc(-c2ccc(N)cc2)sc1N | 5.53 µM (active)
68 | CCOC(=O)N1[C@@H]2C=C(C)[C@@H]2[C@@H]2[C@@H](C)C(=O)N21 | inactive
69 | O=C(NC(=S)N1CCN(c2ccc(O)cc2)CC1)c1cccs1 | 5.56 µM (active)
70 | CCCCn1c(=O)c2ccccc2n2c(=S)[nH]nc12 | 11.3 µM (active)
71 | C/C(CC(=O)Nc1ccc(N(C)C)cc1)=N\NC(=O)c1ccncc1 | 7.2 µM (active)
72 | CCCCn1nc(NS(=O)(=O)c2cccc3nonc23)c2cc3cccc(C)c3nc21 | 20.5 µM (active)
73 | COc1ccccc1/C=C/C=N/NC(=O)c1cc(-c2ccco2)[nH]n1 | inactive
74 | O=[N+]([O-])c1ccc(Sc2nc3ccccc3o2)c([N+](=O)[O-])c1 | inactive
75 | COc1ccc(C2C3=C(N=C4SCC(=O)N42)c2ccccc2CC3)cc1 (stereo not given) | inactive

Row | Structure (SMILES) | IC50
76 | N#CCCn1nc(-c2ccc(Br)cc2)cc1Nc1ccccc1NC(=O)C(F)(F)F | inactive
77 | O=C(Nc1ccc(CN2CCOCC2)cc1)c1ccc(N2CCCC2)c([N+](=O)[O-])c1 | inactive
78 | CCN(c1ccc(NC(=O)CN2C(=O)NC3(CCOc4ccccc43)C2=O)cc1)C(C)C (stereo not given) | 11.1 µM (active)
79 | O=S(=O)(c1ccc(NC(=S)N/N=C/c2ccc(O)c(O)c2)cc1)N1CCOCC1 | 5.94 µM (active)
80 | O=C(CCn1c(=O)oc2cc(Cl)ccc21)Nc1ccc(O)cc1 | 3.84 µM (active)
81 | O=S(=O)(O)c1cc(O)c2c(O)c(N=Nc3cc(Cl)ccc3O)c(S(=O)(=O)O)cc2c1 | 81.2 µM (active)
82 | O=C(N/N=C/c1ccc(O)c(O)c1)c1cc(-c2ccccc2)nc2ccccc12 | 36 µM (active)
83 | COc1cc(Cl)ccc1NC(=O)COc1ccccc1C(=O)N1CCN(c2ccc(O)cc2)CC1 | 6.1 µM (active)
84 | CC(O)CCc1ccc(O)cc1 (stereo not given) | 8.46 µM (active)
85 | O=C(O)c1ccccc1NS(=O)(=O)c1cccc(-n2sc3ccccc3c2=O)c1 | 9.24 µM (active)
86 | Cc1cc(C)c(S(=O)(=O)/N=C2/C=C(SCC(=O)O)C(=O)c3ccccc32)cc1C | inactive
87 | CCCCC(CC)CN=C(N)NC(N)=NCCCCCCN=C(N)NC(N)=NCC(CC)CCCC (stereo not given) | inactive
88 | CCOc1cc(C(c2c(C)[nH][nH]c2=O)c2c(C)[nH][nH]c2=O)ccc1OC(=O)c1cccc([N+](=O)[O-])c1 | 28.9 µM (active)
89 | CN=c1nc(-c2ccccc2)n(-c2ccccc2)s1 | 11.8 µM (active)
90 | CCOc1ccc(OCCC(=O)OCC(=O)Nc2cc(OCC)c(N3CCOCC3)cc2OCC)cc1 | 8.04 µM (active)
91 | O=c1c2c([N+](=O)[O-])cc([N+](=O)[O-])cc2sn1Cc1ccccc1 | 77.3 µM (active)
92 | CCOc1cc(/C=N/NC(=O)CSc2cccc3cccnc23)ccc1O | 3.48 µM (active)
93 | COc1cc2c(cc1OC)C[N+](C)(C)CC2 | 72.6 µM (active)
94 | CCN(CC)c1ccc(NC(=O)COC(=O)COc2ccccc2[N+](=O)[O-])cc1 | 6.35 µM (active)
95 | O=C(Nc1ccc(Nc2ccccc2)cc1)N1CCOCC1 | 3.84 µM (active)
96 | Cc1cc(C)c2c(=O)n(CC(=O)NCCCN3CCN(c4ccccc4F)CC3)sc2n1 | inactive
97 | O=c1cc(CN2CCN(Cc3ccc(F)cc3)C(CCO)C2)[nH]c2ccccc12 (stereo not given) | inactive
98 | Cc1c(-c2ccccc2)oc2c(C(=O)OCC(=O)Nc3ccc(C(N)=O)cc3)cccc2c1=O | inactive
99 | O=C1NC(=O)C(c2ccccc2[N+](=O)[O-])=C1Nc1ccc(O)c(Cl)c1 | 11.8 µM (active)
100 | Cc1ccc(NC(=O)CN2C(=O)N/C(=C/c3cc(C)n(-c4cccc(C(=O)O)c4)c3C)C2=O)cc1 | inactive
